# Reference: PubChem BioAssay AID1159580 (chemical genetic matrix, 2015)
# Out of some 5,500 compounds screened, about 2,000 (36%) were called active. Another 18% or so got no clear call; they are omitted. The list shows a part of the results. A number with no mark means an inactive call. No stated cut-off is given here; in the data, active means normalized growth mostly below about 0.91 (no sharp cut-off); inconclusive means no clear call, values can overlap the other calls; inactive means mostly above about 0.92.
# Test: chemical genetic growth profiling, strain panel (AID 1159580);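 further: tested at 20 µM; growth read once vehicle control cultures reached saturation at 30 °C; 1 = growth at the plate median or of vehicle wells; lower values mean less growth of the strain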
# Conditions: growth OD
compound,measurement,setting,value
CN1C[C@H](C(=O)N[C@]2(C)O[C@@]3(O)[C@@H]4CCCN4C(=O)[C@H](Cc4ccccc4)N3C2=O)C[C@@H]2c3cccc4[nH]cc(c34)C[C@H]21,normalized growth,"S. cerevisiae deletion strains, locus YKL009W, strain mrt4, hits give low values",0.97
same,normalized growth,"S. cerevisiae deletion strains, locus YKL068W, hits give low values",0.989
same,normalized growth,"S. cerevisiae deletion strains, locus YKL085W, strain MDH1 (second series), hits give low values",0.987
same,normalized growth,"S. cerevisiae deletion strains, locus YKL085W, strain MDH1, hits give low values",0.987
same,normalized growth,"S. cerevisiae deletion strains, locus YKL160W, strain elf1, hits give low values",0.928
same,normalized growth,"S. cerevisiae deletion strains, locus YKL190W, strain CNB1, hits give low values",0.992
same,normalized growth,"S. cerevisiae deletion strains, locus YKR001C, strain vps1, hits give low values",1
same,normalized growth,"S. cerevisiae deletion strains, locus YKR026C, strain gcn3, hits give low values",0.996
same,normalized growth,"S. cerevisiae deletion strains, locus YKR091W, strain srl3, hits give low values",0.983
same,normalized growth,"S. cerevisiae deletion strains, locus YLL001W, strain dnm1, hits give low values",0.92
same,normalized growth,"S. cerevisiae deletion strains, locus YLL026W, hits give low values",0.988
same,normalized growth,"S. cerevisiae deletion strains, locus YLL041C, strain sdh2, hits give low values",0.997
same,normalized growth,"S. cerevisiae deletion strains, locus YLR027C, strain aat2, hits give low values",0.992
same,normalized growth,"S. cerevisiae deletion strains, locus YLR039C, strain RIC1, hits give low values",1.06
same,normalized growth,"S. cerevisiae deletion strains, locus YLR058C, strain SHM2, hits give low values",0.957
same,normalized growth,"S. cerevisiae deletion strains, locus YLR102C, strain apc9, hits give low values",0.974
same,normalized growth,"S. cerevisiae deletion strains, locus YLR113W, strain HOG1, hits give low values",1.07
same,normalized growth,"S. cerevisiae deletion strains, locus YLR221C, strain rsa3, hits give low values",0.997
same,normalized growth,"S. cerevisiae deletion strains, locus YLR258W, strain gsy2, hits give low values",1.01
same,normalized growth,"S. cerevisiae deletion strains, locus YLR262C, strain YPT6 (second series), hits give low values",0.973
same,normalized growth,"S. cerevisiae deletion strains, locus YLR262C, strain YPT6, hits give low values",1.06
same,normalized growth,"S. cerevisiae deletion strains, locus YLR268W, strain sec22, hits give low values",0.973
same,normalized growth,"S. cerevisiae deletion strains, locus YLR320W, strain mms22, hits give low values",0.969
same,normalized growth,"S. cerevisiae deletion strains, locus YLR330W, strain CHS5, hits give low values",0.984
same,normalized growth,"S. cerevisiae deletion strains, locus YLR342W, strain FKS1 (second series), hits give low values",0.906
same,normalized growth,"S. cerevisiae deletion strains, locus YLR342W, strain FKS1, hits give low values",1.01
same,normalized growth,"S. cerevisiae deletion strains, locus YLR357W, strain rsc2, hits give low values",0.957
same,normalized growth,"S. cerevisiae deletion strains, locus YLR370C, strain arc18, hits give low values",0.987
same,normalized growth,"S. cerevisiae deletion strains, locus YLR371W, strain rom2, hits give low values",0.974
same,normalized growth,"S. cerevisiae deletion strains, locus YLR384C, strain iki3, hits give low values",1.01
same,normalized growth,"S. cerevisiae deletion strains, locus YLR418C, strain cdc73, hits give low values",0.803 (active)
same,normalized growth,"S. cerevisiae deletion strains, locus YML016C, strain PPZ1, hits give low values",0.979
same,normalized growth,"S. cerevisiae deletion strains, locus YML032C, strain rad52, hits give low values",0.979
same,normalized growth,"S. cerevisiae deletion strains, locus YML120C, strain ndi1, hits give low values",0.95
same,normalized growth,"S. cerevisiae deletion strains, locus YML124C, strain tub3, hits give low values",0.982
same,normalized growth,"S. cerevisiae deletion strains, locus YMR058W, strain fet3, hits give low values",0.965
same,normalized growth,"S. cerevisiae deletion strains, locus YMR078C, strain ctf18, hits give low values",0.963
same,normalized growth,"S. cerevisiae deletion strains, locus YMR125W, strain sto1, hits give low values",0.921
same,normalized growth,"S. cerevisiae deletion strains, locus YMR129W, hits give low values",0.989
same,normalized growth,"S. cerevisiae deletion strains, locus YMR205C, strain PFK2, hits give low values",0.946
same,normalized growth,"S. cerevisiae deletion strains, locus YMR223W, strain ubp8, hits give low values",0.941
same,normalized growth,"S. cerevisiae deletion strains, locus YMR231W, strain pep5, hits give low values",1.01
same,normalized growth,"S. cerevisiae deletion strains, locus YMR263W, strain SAP30, hits give low values",0.959
same,normalized growth,"S. cerevisiae deletion strains, locus YMR307W, strain GAS1, hits give low values",0.821
same,normalized growth,"S. cerevisiae deletion strains, locus YNL067W, strain RPL9B, hits give low values",0.961
same,normalized growth,"S. cerevisiae deletion strains, locus YNL071W, strain lat1, hits give low values",0.994
same,normalized growth,"S. cerevisiae deletion strains, locus YNL128W, strain TEP1, hits give low values",0.96
same,normalized growth,"S. cerevisiae deletion strains, locus YNL153C, strain GIM3, hits give low values",0.965
same,normalized growth,"S. cerevisiae deletion strains, locus YNL183C, strain NPR1, hits give low values",0.98
same,normalized growth,"S. cerevisiae deletion strains, locus YNL209W, strain ssb2, hits give low values",0.981
same,normalized growth,"S. cerevisiae deletion strains, locus YNL233W, strain BNI4, hits give low values",0.933
same,normalized growth,"S. cerevisiae deletion strains, locus YNL248C, strain rpa49, hits give low values",0.933
same,normalized growth,"S. cerevisiae deletion strains, locus YNL250W, strain rad50, hits give low values",0.984
same,normalized growth,"S. cerevisiae deletion strains, locus YNL271C, strain bni1, hits give low values",0.974
same,normalized growth,"S. cerevisiae deletion strains, locus YNL298W, strain CLA4, hits give low values",0.985
same,normalized growth,"S. cerevisiae deletion strains, locus YNL307C, strain MCK1, hits give low values",0.967
same,normalized growth,"S. cerevisiae deletion strains, locus YNL322C, strain KRE1 (second series), hits give low values",0.989
same,normalized growth,"S. cerevisiae deletion strains, locus YNL322C, strain KRE1, hits give low values",0.996
same,normalized growth,"S. cerevisiae deletion strains, locus YNR049C, strain mso1, hits give low values",0.983
same,normalized growth,"S. cerevisiae deletion strains, locus YNR052C, strain pop2, hits give low values",0.972
same,normalized growth,"S. cerevisiae deletion strains, locus YOL006C, strain TOP1, hits give low values",0.79
same,normalized growth,"S. cerevisiae deletion strains, locus YOL012C, strain htz1",0.956
same,normalized growth,"S. cerevisiae deletion strains, locus YOL147C, strain pex11, hits give low values",0.975
same,normalized growth,"S. cerevisiae deletion strains, locus YOR001W, strain rrp6, hits give low values",1.05
same,normalized growth,"S. cerevisiae deletion strains, locus YOR061W, strain CKA2, hits give low values",0.986
same,normalized growth,"S. cerevisiae deletion strains, locus YOR069W, strain VPS5, hits give low values",0.989
same,normalized growth,"S. cerevisiae deletion strains, locus YOR070C, strain gyp1, hits give low values",1
same,normalized growth,"S. cerevisiae deletion strains, locus YOR080W, strain dia2, hits give low values",0.996
same,normalized growth,"S. cerevisiae deletion strains, locus YOR083W, strain WHI5, hits give low values",0.931
same,normalized growth,"S. cerevisiae deletion strains, locus YOR106W, strain vam3, hits give low values",0.914
same,normalized growth,"S. cerevisiae deletion strains, locus YOR136W, strain idh2, hits give low values",0.977
same,normalized growth,"S. cerevisiae deletion strains, locus YOR144C, strain elg1, hits give low values",0.985
same,normalized growth,"S. cerevisiae deletion strains, locus YOR184W, strain ser1, hits give low values",0.943
same,normalized growth,"S. cerevisiae deletion strains, locus YOR231W, strain MKK1, hits give low values",1.05
same,normalized growth,"S. cerevisiae deletion strains, locus YOR265W, strain rbl2, hits give low values",0.994
same,normalized growth,"S. cerevisiae deletion strains, locus YOR270C, strain vph1, hits give low values",0.909
same,normalized growth,"S. cerevisiae deletion strains, locus YOR290C, strain snf2, hits give low values",0.962
same,normalized growth,"S. cerevisiae deletion strains, locus YOR316C, strain cot1, hits give low values",0.971
same,normalized growth,"S. cerevisiae deletion strains, locus YPL051W, strain arl3, hits give low values",0.992
same,normalized growth,"S. cerevisiae deletion strains, locus YPL055C, strain LGE1, hits give low values",0.91
same,normalized growth,"S. cerevisiae deletion strains, locus YPL078C, strain atp4, hits give low values",0.926
same,normalized growth,"S. cerevisiae deletion strains, locus YPL106C, strain sse1, hits give low values",0.967
same,normalized growth,"S. cerevisiae deletion strains, locus YPL240C, strain hsp82, hits give low values",0.989
same,normalized growth,"S. cerevisiae deletion strains, locus YPL241C, strain CIN2, hits give low values",0.993
same,normalized growth,"S. cerevisiae deletion strains, locus YPL256C, strain CLN2, hits give low values",1.03
same,normalized growth,"S. cerevisiae deletion strains, locus YPR119W, strain clb2, hits give low values",0.967
same,normalized growth,"S. cerevisiae deletion strains, locus YPR141C, strain kar3, hits give low values",0.968
same,normalized growth,"S. cerevisiae deletion strains, locus YPR163C, strain tif3, hits give low values",0.989
same,normalized growth,"S. cerevisiae deletion strains, locus YPR167C, strain met16, hits give low values",0.969
same,normalized growth,"S. cerevisiae deletion strains, strain wtn01, hits give low values",0.965
same,normalized growth,"S. cerevisiae strains, strain wild type, hits give low values",0.986
